Reference: PubChem BioAssay AID1159580 (chemical genetic matrix, 2015)
Among all 5,500 compounds or so, about 2,000 (36%) were called active. Inconclusive results (about 18%) are left out. No stated cut-off is given here; in the data, active means normalized growth mostly below about 0.91 (no sharp cut-off); inconclusive means no clear call, values can overlap the other calls; inactive means mostly above about 0.92. Some of the results follow.

Assay: chemical genetic growth profiling, strain panel (AID 1159580);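 further: tested at 20 µM; growth read once vehicle control cultures reached saturation at 30 °C; 1 = growth at the plate median or of vehicle wells; lower values mean less growth of the strain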
Details: S. cerevisiae deletion strains, growth OD

Measured: normalized growth

C=C1CCC2[C@](C)(CO)[C@H](O)CC[C@@]2(C)[C@@H]1C/C=C1/C(=O)OC[C@H]1O (some centres undefined)
inactive: locus YAL013W, strain DEP1, hits give low values 1.01 | locus YAL021C, strain ccr4, hits give low values 0.993 | locus YAL026C, strain drs2, hits give low values 0.992 | locus YAL030W, strain snc1, hits give low values 0.996 | locus YBL061C, strain skt5, hits give low values 1 | locus YBR009C, strain hhf1, hits give low values 1.02 | locus YBR021W, strain FUR4, hits give low values 1 | locus YBR023C, strain chs3, hits give low values 0.999 | locus YBR171W, strain sec66, hits give low values 0.978 | locus YBR229C, strain ROT2, hits give low values 1.01 | locus YBR231C, strain swc5, hits give low values 0.996 | locus YBR279W, strain paf1, hits give low values 1 | locus YCL011C, strain gbp2, hits give low values 0.985 | locus YCL016C, strain dcc1, hits give low values 0.998 | locus YCL029C, strain bik1, hits give low values 1.03 | locus YCL069W, strain vba3, hits give low values 1.01 | locus YCR088W, strain abp1, hits give low values 1 | locus YDL005C, strain med2, hits give low values 0.961 | locus YDL035C, strain GPR1, hits give low values 1.02 | locus YDL040C, strain nat1, hits give low values 0.995 | locus YDL074C, strain BRE1, hits give low values 1.06 | locus YDL101C, strain DUN1, hits give low values 1.02 | locus YDL185W, strain tfp1, hits give low values 1.03 | locus YDL192W, strain arf1, hits give low values 1.02 | locus YDR001C, strain nth1, hits give low values 0.988 | locus YDR069C, strain doa4, hits give low values 0.992 | locus YDR101C, strain arx1, hits give low values 1.01 | locus YDR137W, strain rgp1, hits give low values 0.995 | locus YDR159W, strain sac3, hits give low values 1.04 | locus YDR162C, strain NBP2, hits give low values 1.04 | locus YDR195W, strain ref2 0.949 | locus YDR297W, strain sur2, hits give low values 1 | locus YDR318W, strain mcm21, hits give low values 1.05 | locus YDR334W, strain swr1, hits give low values 0.987 | locus YDR335W, strain msn5, hits give low values 0.986 | locus YDR388W, hits give low values 1.01 | locus YDR392W, strain spt3, hits give low values 0.998 | locus YDR502C, strain sam2, hits give low values 1.05 | locus YEL003W, strain gim4, hits give low values 0.995 | locus YEL037C, strain rad23, hits give low values 0.999 | locus YEL061C, strain CIN8 (second series), hits give low values 0.99 | locus YEL061C, strain CIN8, hits give low values 1.01 | locus YER015W, strain faa2, hits give low values 0.994 | locus YER016W, strain bim1, hits give low values 0.978 | locus YER110C, hits give low values 1.02 | locus YER111C, strain swi4, hits give low values 0.988 | locus YER155C, strain BEM2 (second series), hits give low values 0.995 | locus YER155C, strain BEM2, hits give low values 1.02 | locus YER167W, strain BCK2, hits give low values 1.01 | locus YFR010W, strain ubp6, hits give low values 1.02 | locus YGL078C, strain dbp3, hits give low values 1.03 | locus YGL086W, strain mad1, hits give low values 1.01 | locus YGL167C, strain pmr1, hits give low values 0.992 | locus YGL173C, strain kem1, hits give low values 1.01 | locus YGL227W, strain vid30, hits give low values 0.991 | locus YGL240W, strain doc1, hits give low values 0.999 | locus YGL248W, strain PDE1, hits give low values 1.03 | locus YGL253W, strain hxk2, hits give low values 0.971 | locus YGR078C, strain PAC10, hits give low values 1.03 | locus YGR135W, strain pre9, hits give low values 1.05 | locus YGR252W, strain gcn5, hits give low values 1.01 | locus YHR013C, strain ard1, hits give low values 0.983 | locus YHR027C, strain rpn1, hits give low values 0.976 | locus YHR079C, strain IRE1 (second series), hits give low values 1.03 | locus YHR094C, strain hxt1, hits give low values 1.02 | locus YHR129C, strain ARP1, hits give low values 1.01 | locus YHR142W, strain chs7, hits give low values 0.976 | locus YHR200W, strain rpn10, hits give low values 1.03 | locus YIL066C, strain RNR3, hits give low values 1.02 | locus YIL073C, strain SPO22, hits give low values 1.11 | locus YIL125W, strain kgd1, hits give low values 1.03 | locus YIR030C, strain dcg1, hits give low values 1.03 | locus YJL092W, strain hpr5, hits give low values 0.985 | locus YJL095W, strain BCK1 (second series), hits give low values 0.982 | locus YJL095W, strain BCK1, hits give low values 1.05 | locus YJL115W, strain asf1, hits give low values 0.955 | locus YJL129C, strain trk1, hits give low values 0.982 | locus YJL134W, strain LCB3, hits give low values 1.01 | locus YJL154C, strain vps35, hits give low values 0.984 | locus YJL164C, strain tpk1, hits give low values 1.01 | locus YJL166W, strain qcr8, hits give low values 0.987 | locus YJL168C, strain set2, hits give low values 1.02 | locus YJL187C, strain SWE1 (second series), hits give low values 1.02 | locus YJL187C, strain SWE1, hits give low values 0.996 | locus YJR043C, strain POL32, hits give low values 1.02 | locus YKL009W, strain mrt4, hits give low values 1.02 | locus YKL068W, hits give low values 1.02 | locus YKL085W, strain MDH1 (second series), hits give low values 1.03 | locus YKL085W, strain MDH1, hits give low values 1.03 | locus YKL160W, strain elf1, hits give low values 0.995 | locus YKL190W, strain CNB1, hits give low values 1.01 | locus YKR001C, strain vps1, hits give low values 1.07 | locus YKR026C, strain gcn3, hits give low values 0.999 | locus YKR091W, strain srl3, hits give low values 0.979 | locus YLL001W, strain dnm1, hits give low values 1.01 | locus YLL026W, hits give low values 0.993 | locus YLL041C, strain sdh2, hits give low values 1.02 | locus YLR027C, strain aat2, hits give low values 1 | locus YLR039C, strain RIC1, hits give low values 1.09 | locus YLR058C, strain SHM2, hits give low values 1.04 | locus YLR102C, strain apc9, hits give low values 1.02 | locus YLR221C, strain rsa3, hits give low values 1.04 | locus YLR258W, strain gsy2, hits give low values 1.01 | locus YLR262C, strain YPT6 (second series), hits give low values 0.975 | locus YLR268W, strain sec22, hits give low values 1.04 | locus YLR320W, strain mms22, hits give low values 1.04 | locus YLR330W, strain CHS5, hits give low values 1.02 | locus YLR342W, strain FKS1, hits give low values 1.02 | locus YLR357W, strain rsc2, hits give low values 0.979 | locus YLR370C, strain arc18, hits give low values 0.972 | locus YLR371W, strain rom2, hits give low values 1.02 | locus YLR384C, strain iki3, hits give low values 0.993 | locus YLR418C, strain cdc73, hits give low values 1.07 | locus YML016C, strain PPZ1, hits give low values 1.01 | locus YML032C, strain rad52, hits give low values 1.03 | locus YML120C, strain ndi1, hits give low values 1 | locus YML124C, strain tub3, hits give low values 1.03 | locus YMR058W, strain fet3, hits give low values 0.977 | locus YMR078C, strain ctf18, hits give low values 1.03 | locus YMR125W, strain sto1, hits give low values 0.98 | locus YMR129W, hits give low values 0.98 | locus YMR205C, strain PFK2, hits give low values 0.995 | locus YMR223W, strain ubp8, hits give low values 1.03 | locus YMR231W, strain pep5, hits give low values 0.997 | locus YMR307W, strain GAS1, hits give low values 0.967 | locus YNL067W, strain RPL9B, hits give low values 1.02 | locus YNL071W, strain lat1, hits give low values 1 | locus YNL209W, strain ssb2, hits give low values 0.987 | locus YNL233W, strain BNI4, hits give low values 1.02 | locus YNL248C, strain rpa49, hits give low values 0.979 | locus YNL250W, strain rad50, hits give low values 1.04 | locus YNL271C, strain bni1, hits give low values 1.03 | locus YNL298W, strain CLA4, hits give low values 1.03 | locus YNL307C, strain MCK1, hits give low values 1.04 | locus YNL322C, strain KRE1 (second series), hits give low values 0.977 | locus YNR049C, strain mso1, hits give low values 0.974 | locus YNR052C, strain pop2, hits give low values 1.03 | locus YOL006C, strain TOP1, hits give low values 1.07 | locus YOL012C, strain htz1 1.13 | locus YOL147C, strain pex11, hits give low values 1.04 | locus YOR001W, strain rrp6, hits give low values 1.01 | locus YOR061W, strain CKA2, hits give low values 1.02 | locus YOR069W, strain VPS5, hits give low values 1.01 | locus YOR070C, strain gyp1, hits give low values 1.01 | locus YOR080W, strain dia2, hits give low values 0.966 | locus YOR083W, strain WHI5, hits give low values 1 | locus YOR106W, strain vam3, hits give low values 0.986 | locus YOR136W, strain idh2, hits give low values 1.04 | locus YOR144C, strain elg1, hits give low values 1.03 | locus YOR184W, strain ser1, hits give low values 1.05 | locus YOR265W, strain rbl2, hits give low values 0.993 | locus YOR270C, strain vph1, hits give low values 1.02 | locus YOR290C, strain snf2, hits give low values 0.966 | locus YOR316C, strain cot1, hits give low values 1.03 | locus YPL051W, strain arl3, hits give low values 0.986 | locus YPL078C, strain atp4, hits give low values 0.982 | locus YPL106C, strain sse1, hits give low values 1 | locus YPL240C, strain hsp82, hits give low values 0.998 | locus YPL241C, strain CIN2, hits give low values 1.01 | locus YPR119W, strain clb2, hits give low values 1.02 | locus YPR141C, strain kar3, hits give low values 1.01 | locus YPR163C, strain tif3, hits give low values 1.04 | locus YPR167C, strain met16, hits give low values 1.03 | strain wtn01, hits give low values 1.02
